“And” between values parts separate entries of the source, which are not always exact repeats. Identical values can stand only once. The source made the active and inactive calls. Cut-off read from the data, not from the text of the source, unless noted: active = inhibition above about 28%; inactive = the rest.

Broadly, the inhibition is the change of the read-out against control, counted positive when it falls.

One assay has as its system Hepatitis C virus NS3 helicase. Briefly: HCV NS3 helicase inhibitors, primary screen, biochemical, fluorescence polarization, NIH Clinical Collection (AID 743270; call rule not given here). The settings on record: NS3 helicase binding to Cy5-dT15 DNA, hits give high values, concentration not given here.
As to `CC12CC3CC(C)(C1)CC(N)(C3)C2`, the inhibition is -1.36% (inactive).
As for `CC(=O)OCC(CCn1cnc2cnc(N)nc21)COC(C)=O`, the inhibition was -1.98% (inactive).
Turning to `S=c1nc[nH]c2nc[nH]c12`, the inhibition is -1.36% (inactive).
Still for that read-out and setting: next, `Oc1c(Cl)cc(Cl)c2cccnc12`: 2.27% (inactive); `CC1=NS(=O)(=O)c2cc(Cl)ccc2N1`: 5.94% (inactive); `OC(Cn1cncn1)(Cn1cncn1)c1ccc(F)cc1F`: -3.18% (inactive).
Consider `NCCc1ccc(O)c(O)c1`, for which the inhibition was -5.91% (inactive).
Regarding `CN=C(NC#N)NCCSCc1nc[nH]c1C`, the inhibition was -3.18% (inactive).
Take `COc1c(N2CCNC(C)C2)c(F)cc2c(=O)c(C(=O)O)cn(C3CC3)c12` (centres undefined): the inhibition is -8.64% (inactive).
On to `CC1COc2c(N3CCN(C)CC3)c(F)cc3c(=O)c(C(=O)O)cn1c23` (centres undefined), for which the inhibition was -2.27% (inactive).
Regarding `O=C(C1CCCCC1)N1CC(=O)N2CCc3ccccc3C2C1` (centres undefined), the inhibition is -5.91% (inactive).
Turning to `CCc1cc(C(N)=S)ccn1`, the inhibition is -4.09% (inactive).
In the case of `CC1=C(/C=C/C(C)=C/C=C/C(C)=C/C(=O)O)C(C)(C)CCC1`, the inhibition is 1.36% (inactive).
Turning to `CCCCNc1cc(C(=O)O)cc(S(N)(=O)=O)c1Oc1ccccc1`, the inhibition was -5.91% (inactive).
Same read-out and setting: next, `O=c1[nH]cnc2[nH]ncc12`: -5% (inactive); `O=C1c2c(O)ccc(O)c2C(=O)c2c(NCCNCCO)ccc(NCCNCCO)c21`: 128% (active).
Same read-out and setting: next, `O=C(O)c1cc(=O)c2c(OCC(O)COc3cccc4oc(C(=O)O)cc(=O)c34)cccc2o1`: -2.27% (inactive).
As for `CC(C)C(=O)Nc1ccc([N+](=O)[O-])c(C(F)(F)F)c1`, the inhibition was -1.36% (inactive).
Take `CC(COc1ccccc1)N(CCCl)Cc1ccccc1` (centres undefined): the inhibition was -5% (inactive).
On to `CCCc1nc2c(C)cc(-c3nc4ccccc4n3C)cc2n1Cc1ccc(-c2ccccc2C(=O)O)cc1`, for which the inhibition is 17% (active).
For the molecule `CC(=O)CC(c1ccccc1)c1c(O)c2ccccc2oc1=O` (centres undefined), the inhibition is -2.27% (inactive).
Same read-out and setting: the same measure for `NS(=O)(=O)c1cc2c(cc1Cl)NCNS2(=O)=O`: -5% (inactive); for `CS(=O)(=O)OCCCCOS(C)(=O)=O`: -12.3% (inactive); for `CCOC(=O)C1=C(C)NC(C)=C(C(=O)OC)C1c1cccc([N+](=O)[O-])c1` (centres undefined): 4.36% (inactive).
On to `COc1ccccc1OCCNCC(O)COc1cccc2[nH]c3ccccc3c12` (centres undefined), for which the inhibition is 1.19% (inactive).
Consider `O=C(O)CCCc1ccccc1`, for which the inhibition is -2.27% (inactive).
The same measure, in the same setting: next, `NNCCc1ccccc1`: 1.19% (inactive) and -5.91% (inactive).
Consider `CC1Cc2ccccc2N1NC(=O)c1ccc(Cl)c(S(N)(=O)=O)c1` (centres undefined), for which the inhibition was 0.45% (inactive).
As to `N[C@@H]1CONC1=O`, the inhibition was 5.94% (inactive) and -1.36% (inactive).
Regarding `CCN(Cc1ccncc1)C(=O)C(CO)c1ccccc1` (centres undefined), the inhibition was -2.27% (inactive).
For `CCCc1cc(=O)[nH]c(=S)[nH]1`, the inhibition was -1.36% (inactive).
On the same count and under the same terms, next, `CC(C[N+](C)(C)C)OC(N)=O` (centres undefined): -3.18% (inactive); `COc1ccc(Cl)cc1C(=O)NCCc1ccc(S(=O)(=O)NC(=O)NC2CCCCC2)cc1`: -2.27% (inactive); `N[C@@H](Cc1cc(I)c(Oc2cc(I)c(O)c(I)c2)c(I)c1)C(=O)O`: 0.45% (inactive).
For `CC1(C)O[C@@H]2[C@@H](CO[C@@]3(COS(N)(=O)=O)OC(C)(C)O[C@@H]23)O1`, the inhibition was -0.4% (inactive).
`COCCOC(=O)C1=C(C)NC(C)=C(C(=O)OC(C)C)C1c1cccc([N+](=O)[O-])c1` (centres undefined): the inhibition was 6.77% (inactive).
Turning to `NNC(=O)c1ccncc1`, the inhibition is -2.27% (inactive).

For another assay, the target named is Single-stranded DNA-binding protein (Escherichia coli (strain K12)) (UniProt P0AGE0). As to the kind of experiment: E. coli SSB displacement from DNA, counter-screen for HCV NS3 helicase inhibitor project, biochemical, fluorescence polarization, NIH Clinical Collection (AID 743271). The following applies: hits give high values, concentration not given here. In general terms: A counterscreen serves to expose hits that act by an unwanted route or on another target.
Take `CC12CC3CC(C)(C1)CC(N)(C3)C2`: the inhibition was -0.48% (inactive).
Consider `CC(=O)OCC(CCn1cnc2cnc(N)nc21)COC(C)=O`, for which the inhibition is -4.72% (inactive).
Turning to `S=c1nc[nH]c2nc[nH]c12`, the inhibition was 0.29% (inactive).
Still for that read-out and setting: next, `Oc1c(Cl)cc(Cl)c2cccnc12`: -0.48% (inactive).
In the case of `CC1=NS(=O)(=O)c2cc(Cl)ccc2N1`, the inhibition is 4.52% (inactive).
The same measure, in the same setting: the same measure for `OC(Cn1cncn1)(Cn1cncn1)c1ccc(F)cc1F`: -4.29% (inactive); for `NCCc1ccc(O)c(O)c1`: -2% (inactive); for `CN=C(NC#N)NCCSCc1nc[nH]c1C`: -2% (inactive).
Turning to `COc1c(N2CCNC(C)C2)c(F)cc2c(=O)c(C(=O)O)cn(C3CC3)c12` (centres undefined), the inhibition is -6.58% (inactive).
Same read-out and setting: the same measure for `CC1COc2c(N3CCN(C)CC3)c(F)cc3c(=O)c(C(=O)O)cn1c23` (centres undefined): 2.57% (inactive); for `O=C(C1CCCCC1)N1CC(=O)N2CCc3ccccc3C2C1` (centres undefined): -2% (inactive).
As for `CCc1cc(C(N)=S)ccn1`, the inhibition was -4.29% (inactive).
Regarding `CC1=C(/C=C/C(C)=C/C=C/C(C)=C/C(=O)O)C(C)(C)CCC1`, the inhibition is 2.57% (inactive).
Take `CCCCNc1cc(C(=O)O)cc(S(N)(=O)=O)c1Oc1ccccc1`: the inhibition was -2.76% (inactive).
On the same count and under the same terms, next, `O=c1[nH]cnc2[nH]ncc12`: -3.53% (inactive).
For the molecule `O=C1c2c(O)ccc(O)c2C(=O)c2c(NCCNCCO)ccc(NCCNCCO)c21`, the inhibition is 121% (active).
On the same count and under the same terms, the same measure for `O=C(O)c1cc(=O)c2c(OCC(O)COc3cccc4oc(C(=O)O)cc(=O)c34)cccc2o1`: 3.34% (inactive); for `CC(C)C(=O)Nc1ccc([N+](=O)[O-])c(C(F)(F)F)c1`: 2.57% (inactive); for `CC(COc1ccccc1)N(CCCl)Cc1ccccc1` (centres undefined): -0.48% (inactive).
For `CCCc1nc2c(C)cc(-c3nc4ccccc4n3C)cc2n1Cc1ccc(-c2ccccc2C(=O)O)cc1`, the inhibition was 16.8% (inactive).
For the molecule `CC(=O)CC(c1ccccc1)c1c(O)c2ccccc2oc1=O` (centres undefined), the inhibition is -3.53% (inactive).
For `NS(=O)(=O)c1cc2c(cc1Cl)NCNS2(=O)=O`, the inhibition is -3.53% (inactive).
On to `CS(=O)(=O)OCCCCOS(C)(=O)=O`, for which the inhibition was -0.48% (inactive).
`CCOC(=O)C1=C(C)NC(C)=C(C(=O)OC)C1c1cccc([N+](=O)[O-])c1` (centres undefined): the inhibition is 8.37% (inactive).
`COc1ccccc1OCCNCC(O)COc1cccc2[nH]c3ccccc3c12` (centres undefined): the inhibition was 6.83% (inactive).
In the case of `O=C(O)CCCc1ccccc1`, the inhibition was 1.05% (inactive).
Turning to `NNCCc1ccccc1`, the inhibition was -0.87% (inactive) and -0.48% (inactive).
With `CC1Cc2ccccc2N1NC(=O)c1ccc(Cl)c(S(N)(=O)=O)c1` (centres undefined), the inhibition is 1.05% (inactive).
As to `N[C@@H]1CONC1=O`, the inhibition was 2.98% (inactive) and 0.29% (inactive).
`CCN(Cc1ccncc1)C(=O)C(CO)c1ccccc1` (centres undefined): the inhibition was -5.05% (inactive).
As to `CCCc1cc(=O)[nH]c(=S)[nH]1`, the inhibition is 0.29% (inactive).
As for `CC(C[N+](C)(C)C)OC(N)=O` (centres undefined), the inhibition is -1.24% (inactive).
With `COc1ccc(Cl)cc1C(=O)NCCc1ccc(S(=O)(=O)NC(=O)NC2CCCCC2)cc1`, the inhibition is 1.05% (inactive).
As to `N[C@@H](Cc1cc(I)c(Oc2cc(I)c(O)c(I)c2)c(I)c1)C(=O)O`, the inhibition is 0.29% (inactive).
On the same count and under the same terms, the same measure for `CC1(C)O[C@@H]2[C@@H](CO[C@@]3(COS(N)(=O)=O)OC(C)(C)O[C@@H]23)O1`: -6.26% (inactive).
On to `COCCOC(=O)C1=C(C)NC(C)=C(C(=O)OC(C)C)C1c1cccc([N+](=O)[O-])c1` (centres undefined), for which the inhibition is 15.3% (inactive).
For the molecule `NNC(=O)c1ccncc1`, the inhibition is 3.34% (inactive).
